Most compounds without a hit are left out; they make up all but 17% or so of the library.
ClpP mod: qHTS Assay for Activators of ClpP; ATP-dependent Clp protease proteolytic subunit (Bacillus subtilis (strain 168)), P80244; purified B. subtilis ClpP, FRET peptide cleavage, 20 min; Potency, µM (top dose mostly 57.5 µM), for the others: at the highest dose activity change, negative = active; actives 1.9% (n = 340,000); active = well fitted falling curve with a large enough effect; inconclusive = small, poorly fitted or top-dose-only effect; inactive = no such curve, though single readings can be large or run the other way; note: the source files actives as falling curves though it sought activators and does not explain the sign; nearly all actives have a fitted effect of over 65% in size
Target sequence (P80244 whole entry, looked up): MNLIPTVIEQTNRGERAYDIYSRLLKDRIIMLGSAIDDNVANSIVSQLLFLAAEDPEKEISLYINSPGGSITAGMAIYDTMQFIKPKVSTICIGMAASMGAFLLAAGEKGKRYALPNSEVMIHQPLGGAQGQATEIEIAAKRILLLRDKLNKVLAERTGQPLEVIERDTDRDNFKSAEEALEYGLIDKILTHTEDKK
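Buffer: 100 mM Tris/HCl pH8, 100 mM KCl, 0.05% low protease BSA, 2.5% glycerol, 0.01% Tween-20. ClpP 10 microg/mL final; 20 min RT; delta FRET normalized to ADEP and DMSO controls.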
DT40 TDP1 CPT: DT40-hTDP1 cell growth loss with CPT. chicken DT40 Tdp1-/-;hTDP1 cells + 20 nM CPT, ATP luminescence, 48 h. Potency, µM (doses to about 46.2 µM), without a hit: at the top dose activity change, negative = growth inhibition, actives largely listed as inhibitors. actives 12% (n = 420,000); note: % is set by controls: 0 for no effect and ±100 for the full control effect; nearly all actives have a fitted effect of over 55% in size
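Chicken DT40 Tdp1-/- cells complemented with human TDP1, 400 cells/well, exposed to compounds plus 20 nM camptothecin for at least 48 h at 37 C; viability read as ATP content by CellTiter-Glo luminescence.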
TDP1 cell noCPT: qHTS for Inhibitors of human tyrosyl-DNA phosphodiesterase 1 (TDP1): qHTS in cells in absence of CPT; DT40 Tdp1-/- hTDP1 cells, no CPT, ATP luminescence, 48 h; Potency, µM (top dose mostly 46.2 µM), for the others: top-dose activity change, negative = growth inhibition, actives largely listed as inhibitors; actives 15% (n = 420,000); note: % is set by controls: 0 for no effect and ±100 for the full control effect; nearly all actives have a fitted effect of over 55% in size
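Chicken DT40 Tdp1-/- cells stably complemented with human TDP1 were seeded at 400 cells/well with DMSO in place of 20 nM camptothecin. After compound pinning, cells grew at least 48 hr at 37 °C; viability read by CellTiter-Glo luminescence.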
TDP1 inh: TDP1 (human) enzyme inhibition | recombinant TDP1, AlphaScreen DNA substrate cleavage | Potency, µM (doses to about 130 µM), inactives show top-dose activity change, negative = inhibition, usual class: inhibitors | actives 0.28% (n = 350,000); note: % is set by controls: 0 for no effect and ±100 for the full control effect; nearly all actives have a fitted effect of over 40% in size
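Signal: AlphaScreen proximity between streptavidin donor and anti-FITC acceptor beads on intact substrate. Reaction: Tdp1 1 nM, substrate 15 nM final, 5 min RT after 15 min compound preincubation.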
Active calls of the source: *; ? = inconclusive; · = no result shown; ! = not confirmed by another sample; [ ] = remark or other dose. Unless noted, calls come from the whole dose curve; as a rule, active = well fitted curve in the direction sought with a large enough effect; inconclusive = small, poorly fitted or top-dose-only effect, or another doubt; inactive = no such curve, though single readings can be large; an effect the other way counts as inactive or inconclusive. Potency is the fitted concentration of half-maximal effect.

SMILES | ClpP mod | DT40 TDP1 CPT | TDP1 cell noCPT | TDP1 inh
CN(C)c1ccc(CNC(=O)CCCn2ccc3cc(S(=O)(=O)N4CCCC4)ccc32)cc1 | -5.7% | ? | 18.4µM* | 11.3%
CCOC(=O)C1=C[C@@H](CC)N(S(=O)(=O)c2ccccc2)[C@H]1c1ccccc1 | 1.3% | ? | 18.4µM* | ·
OC[C@@H]1[C@@H](c2ccc(Cl)cc2)C(c2cccc(Cl)c2)=NN1c1ccccc1 | 3.9% | 20.6µM* | 13µM* | 39.8µM*!
O=C(O)CSC1CC(=O)N(c2ccc(Br)cc2)C1=O (stereo unspecified) | -2.0% | ? | 17.2% | 3.1%
Cc1ccc2[nH]c3c(N4CCCCCC4)ncnc3c2c1 | · | · | · | 3.3%
CC(C)N1CCc2c(sc(NC(=O)CCS(=O)(=O)c3ccccc3)c2C#N)C1 | -4.8% | ? | 25.9µM* | 3.7%[56.1 µM]
C/C(=N\NC(=S)Nc1c(C)cccc1C)c1cc2ccccc2o1 | 4.2% | 3.26µM* | 2.06µM* | 7.1%
CCOC(CCNC(=O)CCC(=O)Nc1ccc2nc(N3CCN(C)CC3)cc(C)c2c1)OCC | · | 8.7% | 0.9% | ·
Nc1nc(N2CCCCC2)nc2ccccc12 | 17.8µM* | -6.6% | -27.9% | 0.0%
O=S(=O)(c1ccc(Cl)c2ccccc12)N1CCCC1 | · | -41.1% | 0.461µM* | 0.0%
Cc1nc2nc(-c3ccccc3)[nH]n2c(=O)c1Cc1ccccc1 | ? | 3.3% | -2.2% | 2.2%
COc1ccc(C(CNC(=O)CCNS(=O)(=O)c2ccc(Br)cc2)N2CCCC2)cc1 (stereo unspecified) | -6.1% | ? | ? | -4.1%
CC(=O)N1c2ccc(S(=O)(=O)N3CCCC(C(=O)N4CCCC(C)C4)C3)cc2CC1C (stereo unspecified) | -2.8% | 23.1µM* | ? | 1.7%
O=C(N/N=C/c1cc(Br)ccc1O)c1cccc(N2CCCC2=O)c1 | 1.9% | 1.64µM* | 4.61µM* | 0.0%
CCc1cccc(NC(=O)c2ccc3c(c2)N(Cc2cccc(Cl)c2)C(=O)c2ccccc2S3=O)c1 (stereo unspecified) | 1.2% | -23.1% | -4.0% | -3.8%
CC(=O)N(CCc1ccccc1C)Cc1cc2ccc(C)cc2[nH]c1=O | 1.0% | -17.3% | ? | ·
Cc1ccc(S(=O)(=O)Nc2ccc3nc(N)sc3c2)cc1 | -2.4% | 13µM* | 11.6µM* | 3.8%
CC(C)c1ccc(C(=O)NNC(=O)c2ccncc2)cc1 | · | -6.9% | -1.9% | 8.5%
Cc1ccc(S(=O)(=O)NC(=O)Nc2cccc([N+](=O)[O-])c2)cc1 | · | 2.5% | 8.5% | ·
COc1ccc(S(=O)(=O)N(C(=O)c2ccncc2)c2ccc3oc4c(c3c2)CCCC4)cc1 | -2.3% | 18.4µM* | 20.6µM* | 5.3%
Cc1cc(C(=O)Nc2ccccc2)c2ccccc2n1 | 0.1% | 7.6% | 3.2% | 2.6%
COc1ccc2[nH]c3c(c2c1)CCNC3=O | · | ? | ? | 9.3%
COc1ccc2nc(NC(=O)c3ccc(S(=O)(=O)N4CCCC(C)C4)cc3)sc2c1 (stereo unspecified) | -0.2% | 16.4µM* | 11.6µM* | 5.4%
CC(C)c1ccc(NC(=O)c2cccn2-c2nnc(N3CCCCC3)s2)cc1 | ? | 18.4µM* | ? | -2.6%

Screening results as filed in PubChem BioAssay.
